Data reported in PubChem BioAssay AID1649 (The Scripps Research Institute Molecular Screening Center, 2009).
The other results are listed elsewhere or left out. Unmarked numbers belong to inactive results. Calls of active or inactive are those of the source. Rule as the data show it: active = activation above about 33%; inactive = the rest.

Test: NPY-Y2 potentiators or agonists, counter-screen for NPY-Y1 potentiator project, cell-based, fluorescence (AID 1649)
Settings: HEK293-CNG cells, membrane-potential fluorescence (FLIPR), 1536-well; at 3.6 µM; active compounds read high

Structure (SMILES)	activation
Cc1cccc(OCC(O)CN2CCN(CCN3C(=O)c4cccc5cccc(c45)C3=O)CC2)c1C (stereo unspecified)	49.7% (active)
O=C(Nc1ccc2c(c1)CCC2)c1cccc(S(=O)(=O)Nc2ccccc2Cl)c1	-2.29%
COC(=O)c1sc(-c2ccc(C(C)(C)C)cc2)cc1NC(=O)/C=C/C(=O)O	26.2%
O=[N+]([O-])c1cc(Cl)cc(/C=N/NC(=S)Nc2cc(S(=O)(=O)N3CCOCC3)ccc2Cl)c1O	64.8% (active)
N#Cc1ccc(C(=O)Nc2nc(-c3cccs3)c(C(=O)C(F)(F)F)s2)cc1	-11.7%
O=C1/C(=C/c2coc3ccc(O)cc3c2=O)SC(=S)N1c1ccccc1	17.4%
O=C(Nc1ccccc1C(F)(F)F)c1cc(-c2ccc(O)cc2)on1	-13.4%
COC(=O)c1ccc(NC(=O)CN(c2ccc(C)cc2)S(=O)(=O)c2c(C)n[nH]c2C)cc1	27.7%
CC(=O)c1ccc(NC(=O)C2CC(=O)Nc3nc4ccccc4n32)cc1 (stereo unspecified)	22.9%
Cc1ccccc1NCC(=O)N/N=C\c1ccc([N+](=O)[O-])s1	26.6%
CSc1nc(-c2ccco2)nn1C(=O)c1ccccc1Cl	18.9%
CC1=C/C(=N\OS(=O)(=O)c2ccccc2)C=CC1=O	35.6% (active)
CN1C(=O)c2ccccc2C(C(=O)NCCCN2CCCC2)C1c1c[nH]c2ccccc12 (stereo unspecified)	-3.74%
O=C(c1cccs1)N1CCN(C(=O)N2CCOCC2)CC1	-5.13%
CCn1c2ccccc2c2cc(NC(=O)Nc3ccc([N+](=O)[O-])cc3C)ccc21	20.9%
COCCn1nnnc1C(c1ccccc1Cl)N1CCN(c2ccccc2OC)CC1 (stereo unspecified)	-5.69%
